From PubChem BioAssay AID841 (Emory University Molecular Libraries Screening Center, 2007)
The campaign covered roughly 140,000 compounds. About 2,100 (1.5%) were called active. Cut-off read from the data, not from the text of the source: active = protection mostly above about 24% (no sharp cut-off); inactive = mostly below about 26%. For the sample, actives were picked, then their nearest neighbours and some compounds at random.

Test: compounds protecting cells from measles virus cytopathic effect, primary screen, measles RdRp inhibitor project, single point, MLSMR library, absorbance (AID 841)
Conditions: Measles virus-infected cells, CPE protection, at 4 µM, hits give high values

Compound	protection (pct of control)
Cc1nn(-c2ccccc2)c(Cl)c1/C=C/C(=O)c1ccc(O)cc1	21.9% (inactive)
O=C(CN1CCOCC1)N1CCCc2c1c(=O)oc1ccc(OCc3ccccc3)cc21	20.5% (active)
CC1(C)CC(=O)C(C=NCCC2=CCCCC2)=C(O)C1	36.1% (active)
COc1ccc2c(c1)cc1n2CCN=C1NN	25.1% (active)
CCOC(=O)C1=C(N)N(c2ccc(C)cc2)C2=C(C(=O)CCC2)C1c1cccs1 (centres undefined)	20.1% (inactive)
CCOC(=O)c1sc(NC(=O)COc2ncnc3ccccc23)c(C(=O)OCC)c1C	23.3% (inactive)
COC(=O)[C@H](C)[C@H]1C[C@]1(C)[C@H](NC(=O)OCc1ccccc1)c1ccccc1	3.04% (inactive)
CCOc1ccc2nc(C(=O)N3CCCC(C)C3)sc2c1 (centres undefined)	14.9% (inactive)
CCNc1ccc(C(=O)OCC(=O)N2c3ccccc3NC(=O)C2(C)C)cc1[N+](=O)[O-]	5.03% (inactive)
COc1cc(Cl)c(C)cc1NC(=O)CSc1nnc(-c2cccnc2)n1Cc1ccco1	6.16% (inactive)
CN(C)c1ccc(/C=N/NC(=O)c2ccc(Cn3cc(Br)cn3)o2)cc1	28.3% (active)
COC(=O)[C@H](Cc1ccccc1)NC(=O)[C@@H]1C[C@H]1[C@@H](NC(=O)OCc1ccccc1)c1ccccc1	49.5% (active)
CCOc1ccc(NC(=O)c2ccc(CSc3nnnn3C)cc2)cc1	10.1% (inactive)
O=C(CN1CCc2ccccc21)NC(c1ccccc1)c1ccccc1	11.6% (inactive)
COc1cc2c(cc1OC)C(=O)NCC(C)(C)O2	6.34% (inactive)
COC(=O)C(C)Oc1ccc2c(-c3cccc([N+](=O)[O-])c3)cc(=O)oc2c1 (centres undefined)	4.97% (inactive)
O=C(/C=C/c1cccc([N+](=O)[O-])c1)NCCSCc1ccco1	4% (inactive)
CCOc1ccc(Nc2nc(Cc3nnc(SCC(=O)NC4CCCC4)n3C)cs2)cc1	4.14% (inactive)
CCCCCCOC(=O)NCC(O)c1ccccc1 (centres undefined)	31.3% (active)
Cc1cc([N+](=O)[O-])c(-c2ccc(/C=N/n3cnnc3)o2)cc1Cl	33.8% (inactive)
O=C(CS(=O)(=O)Cc1ccccc1)Nc1cccnc1	20.4% (inactive)
O=C(Cc1ccc(-n2c(=O)[nH]c3ccccc3c2=O)cc1)N1CCN(c2cccc(Cl)c2)CC1	2.23% (inactive)

Compound	protection (pct of control)
O=C(CCl)NNc1cccc(Cl)n1	28.9% (active)
Cc1cc(OC(=O)c2c(Cl)cccc2Cl)nc(C)n1	8.28% (inactive)
CCOc1ccc(-c2n[nH]c(=S)n2/N=C/c2cc3c(cc2[N+](=O)[O-])OCO3)cc1	2.01% (inactive)
COC(=O)c1ccc(NCC(=O)c2ccccc2)cc1	2.68% (inactive)
Cc1cccc(NC(=O)COc2ccc(Br)cc2C)n1	6.52% (inactive)
CCCCCOc1ccc(/C=C/C(=O)NCCc2nc3ccccc3[nH]2)cc1OC	1.18% (inactive)
CCCN(CCC)c1c([N+](=O)[O-])c(=O)oc2ccccc12	2.94% (inactive)
CCOC(=O)c1c(NC(=S)NC(=O)c2ccco2)sc2c1CCCC2	37% (inactive)
COc1cc(/C=C(/NC(=O)c2ccc(Cl)cc2Cl)C(=O)O)cc(OC)c1OC	8.92% (inactive)
CC1CCCN(S(=O)(=O)c2ccc(N(C(=O)c3cnccn3)C(C(=O)NC3CCCCC3)c3cccs3)cc2)C1 (centres undefined)	5.77% (inactive)
O=C(CN1CCCCC1)N1c2ccccc2Sc2ccc(C(F)(F)F)cc21	5.95% (inactive)
CCOC(=O)c1c(-c2cccc(C)c2)csc1NC(=O)c1c(-c2ccccc2)noc1C	54.7% (active)
CCOCCCNC(=O)C(NC(=O)c1ccc(=O)[nH]c1)c1ccc(C)cc1 (centres undefined)	6.13% (inactive)
COC(=O)[C@H]1Cc2cnoc2C[C@]1(C)C(=O)O	8.42% (inactive)
C=CCn1c(-c2ccc3[nH]c(C)c(C)c3c2)n[nH]c1=S	41.1% (active)
COc1ccc(S(=O)(=O)N2CCCC2)c(C)c1C	7.99% (inactive)
CN(C)/N=C/c1cc(Cl)cc([N+](=O)[O-])c1O	21.7% (inactive)
Cc1ccc(-c2nc3ccccc3[nH]2)cc1NC(=O)c1sc2ccccc2c1Cl	80.8% (active)
Cn1ncc2c(NNC(=O)Cc3cccc4ccccc34)ncnc21	26.4% (active)
O=C(Nc1ccn(Cc2ccccc2)n1)c1n[nH]c([N+](=O)[O-])c1Cl	4.93% (inactive)
CCC(=O)N1c2ccc(S(=O)(=O)CCC(=O)N3CCN(c4ccccc4)CC3)cc2CC1C (centres undefined)	8.07% (inactive)
Cc1nc2ccccc2c2oc(C(=O)NCC3CCCO3)cc12 (centres undefined)	13.5% (inactive)

Compound	protection (pct of control)
CC(C)(C)c1ccc(NC(=O)COC(=O)CCc2nc3ccccc3c(=O)[nH]2)cc1	4.79% (inactive)
CCCCOc1ccc(NC(=O)[C@@H]2CCCN2C(=O)C2CCN(S(=O)(=O)c3ccc(C)cc3)CC2)cc1	12.8% (inactive)
CCCCN1C(=O)CCC(C(=O)O)C1c1ccc(OC)cc1 (centres undefined)	18.6% (inactive)
CCCCn1c(=O)c(CCC(=O)OCC(=O)Nc2ccc(C)c(Cl)c2)nc2ccccc21	23.4% (inactive)
COc1ccc(CNC(=O)CN(Cc2ccc(Cl)cc2)S(C)(=O)=O)cc1	24.2% (inactive)
COc1ccccc1-c1nnc(NC(=O)c2ccc3ncsc3c2)o1	19.4% (inactive)
CCC(C)NC(=O)c1ccc(N2CCC3(CC2)OCCO3)c([N+](=O)[O-])c1 (centres undefined)	13.6% (inactive)
S=c1[nH]nc(-c2ccccc2)n1/N=C/c1c[nH]c2ccccc12	2.43% (inactive)
Cc1ccc(NC(=O)c2sc3nc(N)c(C#N)cc3c2N)cc1	74.1% (active)
CCNC(=S)N1CCN(c2ncccn2)CC1	20.9% (active)
CCCCc1cc2c(s1)CCCC/C2=N/O	5.03% (inactive)
CCCCOc1ccc(C(=O)NN2CCN(C)CC2)cc1	24.4% (inactive)
CCOC(=O)N1CCN(CC(=O)c2c(C)[nH]c3ccccc23)CC1	5.34% (inactive)
CC(C)C(C)(C#N)NC(=O)CSc1nc2scc(-c3ccccc3)c2c(=O)[nH]1 (centres undefined)	8.49% (inactive)
CCCCCOC(=O)NCCOC(=O)Nc1ccc(C(=O)OCC)cc1	3.01% (inactive)
CN(C(=O)c1c(Cl)cnn1C)C12CC3CC(CC(C3)C1)C2	6.9% (inactive)
COC(=O)c1ccc(C(=O)OC)c(NC(=S)N2CCCCC2)c1	5.41% (inactive)
CCOC(=O)NCc1ccc2c(c1)OCO2	22% (inactive)
CC1(C)C=C2[C@H]3CC[C@@H]4[C@@]5(C)CCC(=O)C(C)(C)[C@@H]5CC[C@@]4(C)[C@]3(C)CC[C@@]2(C(=O)O)CC1	44.7% (active)
COc1cc(OC)c(C(=O)Nc2ccccc2-c2ccccc2)cc1OC	39.7% (inactive)
